Consider 19 compounds from PubChem BioAssay (NCATS).

Experiment [1] in a line: A High-Content qHTS Against Drug Library for the Identification of Small Molecules that Inhibit DYT1 Early Onset Primary Dystonia-Associated Cell Pathology (AID 1645839; calls by dose curve; also: potency is read from the fitted curve at half-maximal effect). The method in brief:
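Readout: %pathology, the punctate EGFP-TorsinA distribution from imaging, as the primary channel and cell count as the toxicity counterscreen. HEK293 Flp-In cells expressing delE TorsinA were induced with tetracycline and treated with compound for 48 h.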

In experiment [2] the target is Cytochrome P450 2D6 (Homo sapiens) (UniProt P10635). In words: Cytochrome P450 family 2 subfamily D member 6 (CYP2D6) small molecule antagonists: luciferase biochemical (cell-free) qHTS assay (AID 1645840; active = well fitted curve in the direction sought with a large enough effect in the repeat runs; an effect the other way counts as inactive or inconclusive; also: nearly all actives have a fitted effect of over 55% in size; also: potency is read from the fitted curve at half-maximal effect; as to activity change, negative = inhibition: % is scaled to controls: 0 for no effect and ±100 for the full control effect). The gist of the method: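 P450-Glo luminescent screen: recombinant CYP2D6 enzyme–proluciferin substrate mix preincubated with compound 10 min at room temperature, then NADPH regeneration added for 1 h at room temperature. Detection reagent added for 20 min; luciferin light read as relative luminescence units.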
Cytochrome P450 2D6 (Homo sapiens), sequence (P10635 whole entry, looked up): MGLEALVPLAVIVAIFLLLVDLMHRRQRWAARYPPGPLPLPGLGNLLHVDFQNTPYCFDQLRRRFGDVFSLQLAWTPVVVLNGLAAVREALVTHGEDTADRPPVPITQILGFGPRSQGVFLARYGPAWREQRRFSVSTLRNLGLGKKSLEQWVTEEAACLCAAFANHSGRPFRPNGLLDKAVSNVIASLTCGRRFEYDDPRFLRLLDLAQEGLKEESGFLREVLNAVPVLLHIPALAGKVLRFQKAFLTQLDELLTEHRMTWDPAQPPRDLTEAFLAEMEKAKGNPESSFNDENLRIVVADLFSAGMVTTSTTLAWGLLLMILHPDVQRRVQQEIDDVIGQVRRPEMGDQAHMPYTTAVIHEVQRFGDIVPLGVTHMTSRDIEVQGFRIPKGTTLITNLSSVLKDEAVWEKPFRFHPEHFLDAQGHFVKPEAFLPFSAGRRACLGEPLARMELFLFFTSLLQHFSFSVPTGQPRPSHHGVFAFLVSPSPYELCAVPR

Experiment [3] concerns the target Cytochrome P450 2C9 (Homo sapiens) (UniProt P11712). In words: Cytochrome P450 family 2 subfamily C member 9 (CYP2C9) small molecule antagonists: luciferase biochemical (cell-free) qHTS assay (AID 1645842; active = well fitted curve in the direction sought with a large enough effect in the repeat runs; an effect the other way counts as inactive or inconclusive; also: nearly all actives have a fitted effect of over 55% in size; also: potency is read from the fitted curve at half-maximal effect). The gist of the method:
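Luminescence, after 20 min with luciferin detection reagent, reflected CYP2C9 turnover during a 1 h NADPH-driven reaction at 37C. Enzyme-substrate mix contained 0.4% bovine serum albumin and was preincubated with compound 10 min at room temperature.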

Experiment [4] has as its target Rap guanine nucleotide exchange factor 3 (Homo sapiens) (UniProt O95398). In words: Confirmatory qHTS for antagonist of cAMP-regulated guanine nucleotide exchange factor 3 (EPAC1) (AID 1645880).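 Also: plate controls were DMSO only for no effect and full effect of the ATA control for full effect; nearly all actives have a fitted effect of over 55% in size.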 The method in brief: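 Nucleotide exchange uses 100 nM EPAC1, 250 nM RAP1B-BODIPY-GDP and 50 uM GDP, with compounds in a concentration-titration series. After 5 min at room temperature, fluorescence (480 nm ex/540 nm em) is read every 5 min for 30 min. Data are normalized to control ATA and DMSO.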

The target is the same in experiment [5]. In words: Confirmatory qHTS for agonist of cAMP-regulated guanine nucleotide exchange factor 3 (EPAC1) (AID 1645881).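 Also: EPAC1 catalysed release of BODIPY-GDP from Rap1B seen as fluorescence loss; 100% = effect of cAMP agonist control; nearly all actives have a fitted effect of over 75% in size.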
In experiment [6] the target is Rap guanine nucleotide exchange factor 4 (Homo sapiens) (UniProt Q8WZA2). In words: Confirmatory qHTS for agonist of cAMP-regulated guanine nucleotide exchange factor 4 (EPAC2) (AID 1645884).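 Also: nucleotide exchange releases bodipy-GDP from Rap1 and this lowers its fluorescence; % is scaled to controls: 0 for no effect and ±100 for the full control effect; nearly all actives have a fitted effect of over 65% in size.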
Rap guanine nucleotide exchange factor 4 (Homo sapiens), sequence (Q8WZA2 whole entry, looked up): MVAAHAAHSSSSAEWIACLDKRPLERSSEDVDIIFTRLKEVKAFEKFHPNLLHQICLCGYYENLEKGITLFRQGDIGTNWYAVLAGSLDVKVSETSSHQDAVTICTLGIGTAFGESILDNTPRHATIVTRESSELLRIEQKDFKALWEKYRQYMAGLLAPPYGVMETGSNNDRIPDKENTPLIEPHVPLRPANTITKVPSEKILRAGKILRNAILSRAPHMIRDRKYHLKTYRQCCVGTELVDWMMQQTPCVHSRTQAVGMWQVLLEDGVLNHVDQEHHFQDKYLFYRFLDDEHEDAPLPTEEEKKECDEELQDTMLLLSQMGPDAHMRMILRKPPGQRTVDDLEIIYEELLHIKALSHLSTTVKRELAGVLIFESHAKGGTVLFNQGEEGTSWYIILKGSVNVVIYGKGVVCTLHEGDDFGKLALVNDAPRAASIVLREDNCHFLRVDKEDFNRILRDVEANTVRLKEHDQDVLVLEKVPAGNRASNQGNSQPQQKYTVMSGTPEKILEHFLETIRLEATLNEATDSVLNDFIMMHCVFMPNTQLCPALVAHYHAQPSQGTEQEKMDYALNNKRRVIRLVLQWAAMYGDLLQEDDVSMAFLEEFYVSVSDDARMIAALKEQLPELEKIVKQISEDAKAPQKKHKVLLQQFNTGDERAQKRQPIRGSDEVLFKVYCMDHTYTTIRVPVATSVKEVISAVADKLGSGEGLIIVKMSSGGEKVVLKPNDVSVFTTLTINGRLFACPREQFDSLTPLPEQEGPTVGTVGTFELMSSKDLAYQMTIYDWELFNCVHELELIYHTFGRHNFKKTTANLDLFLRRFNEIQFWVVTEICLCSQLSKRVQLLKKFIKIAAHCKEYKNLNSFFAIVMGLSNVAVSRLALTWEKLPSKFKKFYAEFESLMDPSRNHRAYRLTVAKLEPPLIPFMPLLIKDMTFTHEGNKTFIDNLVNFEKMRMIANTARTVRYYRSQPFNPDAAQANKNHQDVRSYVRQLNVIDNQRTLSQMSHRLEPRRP
The target is the same in experiment [7]. In words: Confirmatory qHTS for antagonist of cAMP-regulated guanine nucleotide exchange factor 4 (EPAC2) (AID 1645885). Also: nearly all actives have a fitted effect of over 25% in size. Also: potency is read from the fitted curve at half-maximal effect.
For experiment [8], the target named is Rap guanine nucleotide exchange factor 3 (Homo sapiens) (UniProt O95398). In words: Counterscreen qHTS for antagonist of cAMP-regulated guanine nucleotide exchange factor 3 (EPAC1) (AID 1645888).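 Also: fluorescence loss as bound BODIPY-GDP is released from Rap1B; % of control where 0% means no effect.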 The gist of the method:
(§1)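 Measured: fluorescence of BODIPY-GDP bound to Rap1B, which falls as exchange proceeds. Conditions include 50 uM competing GDP, 5 and 30 min reads, and a later cAMP challenge for antagonist detection.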

Experiment [9] has the same target. In words: Counterscreen qHTS for agonist of cAMP-regulated guanine nucleotide exchange factor 3 (EPAC1) (AID 1645889). Also: % of control where 0% means no effect; nearly all actives have a fitted effect of over 40% in size. The method in brief: as §1
Experiment [10] is described as follows: NCATS anti-infectives library activity on HEK293 viability as a counter-qHTS vs the C. elegans viability qHTS (AID 1745854). Also: % is scaled to controls: 0 for no effect and ±100 for the full control effect. The gist of the method: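 Compounds were acoustically plated (several concentrations, 1:5, final up to 41.7 uM), then 1500 HEK293 cells added per well and incubated 24 hr at 37C, 5% CO2. CellTiter-Glo was added and luminescence read after 10 min.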

A short description of experiment [11]: Primary qHTS for inhibitors of nuclear receptor binding SET domain protein 2 (NSD2) in an isogenic RCH-ACV NSD2 p.E1099K mutant (9B) (AID 1645876). Also: nearly all actives have a fitted effect of over 70% in size. Also: potency is read from the fitted curve at half-maximal effect.
Experiment [12] can be described thus: Primary qHTS for inhibitors of nuclear receptor binding SET domain protein 2 (NSD2) in an RCH-ACV wild type WT cells (2C) (AID 1645877). Also: nearly all actives have a fitted effect of over 70% in size. Also: potency is read from the fitted curve at half-maximal effect.
Another experiment concerns the target Papain (Carica papaya) (UniProt P00784). In words: Primary qHTS assay for inhibitors of the protease papain (AID 1645873).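 Also: papain turnover of Z-FR-AMC read as the AMC fluorescence gain over 10 min; % is scaled to controls: 0 for no effect and ±100 for the full control effect.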
Experiment [13] concerns the target Catechol O-methyltransferase (Homo sapiens) (UniProt P21964). In words: Confirmatory Screen for Target Class Profiling of Small Molecule Inhibitors of Methyltransferases (AID 1745852). The following applies: MTase-Glo luminescence, SAH detection, recombinant enzyme; measured here: COMT max response; stronger effect = lower value.
Experiment [14] addresses Guanidinoacetate N-methyltransferase (Homo sapiens) (UniProt Q14353). The experiment is described as above. The following applies: MTase-Glo luminescence, SAH detection, recombinant enzyme; at 57.3 µM (top of the series).
Experiment [15] deals with Nicotinamide N-methyltransferase (Homo sapiens) (UniProt P40261). The description is as above. The following applies: MTase-Glo luminescence, SAH detection, recombinant enzyme; measured here: NNMT max response; stronger effect = lower value.
Nicotinamide N-methyltransferase (Homo sapiens), sequence (P40261 whole entry, looked up): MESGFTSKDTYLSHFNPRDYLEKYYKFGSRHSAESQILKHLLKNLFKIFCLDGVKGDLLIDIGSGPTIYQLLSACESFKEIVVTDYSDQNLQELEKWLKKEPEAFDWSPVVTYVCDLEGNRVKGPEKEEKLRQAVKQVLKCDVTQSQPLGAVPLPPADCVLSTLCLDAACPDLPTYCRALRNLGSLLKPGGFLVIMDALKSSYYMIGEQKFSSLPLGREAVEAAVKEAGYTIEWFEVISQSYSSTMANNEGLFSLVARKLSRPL
In experiment [16] the target is Phenylethanolamine N-methyltransferase (Homo sapiens) (UniProt P11086). The experiment is described as above. The following applies: MTase-Glo luminescence, SAH detection, recombinant enzyme; measured here: PNMT max response; stronger effect = lower value.
Phenylethanolamine N-methyltransferase (Homo sapiens), sequence (P11086 whole entry, looked up): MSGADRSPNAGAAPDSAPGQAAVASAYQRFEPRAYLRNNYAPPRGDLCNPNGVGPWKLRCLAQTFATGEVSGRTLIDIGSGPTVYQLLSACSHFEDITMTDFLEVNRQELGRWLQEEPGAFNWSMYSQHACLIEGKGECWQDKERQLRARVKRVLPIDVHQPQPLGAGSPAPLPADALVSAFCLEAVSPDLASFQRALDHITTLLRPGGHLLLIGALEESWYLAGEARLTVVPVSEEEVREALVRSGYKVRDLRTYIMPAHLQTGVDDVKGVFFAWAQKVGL
Experiment [17] can be described thus: Primary qHTS for small molecule stabilizers of the endoplasmic reticulum resident proteome: Secreted ER Calcium Modulated Protein (SERCaMP) assay (AID 1508630). Also: % is scaled to controls: 0 for no effect and ±100 for the full control effect. The method in brief: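 GLuc-SERCaMP-expressing SH-SY5Y cells, pretreated 16 h with compound, are challenged with thapsigargin to empty ER calcium stores; after 4 h, coelenterazine is added directly to the medium and luminescence is imaged.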

Where “and” joins values, the source holds several entries; their conditions need not be identical. Identical values can stand only once. Inconclusive results are not listed. Calls of active or inactive are those of the source. Unless noted, calls follow the shape of the dose curve; as a rule, active = well fitted curve in the direction sought with a large enough effect; inconclusive = small, poorly fitted or top-dose-only effect, or another doubt; inactive = no such curve, though single readings can be large; an effect the other way counts as inactive or inconclusive.

Papain (Carica papaya), sequence (P00784 whole entry, looked up): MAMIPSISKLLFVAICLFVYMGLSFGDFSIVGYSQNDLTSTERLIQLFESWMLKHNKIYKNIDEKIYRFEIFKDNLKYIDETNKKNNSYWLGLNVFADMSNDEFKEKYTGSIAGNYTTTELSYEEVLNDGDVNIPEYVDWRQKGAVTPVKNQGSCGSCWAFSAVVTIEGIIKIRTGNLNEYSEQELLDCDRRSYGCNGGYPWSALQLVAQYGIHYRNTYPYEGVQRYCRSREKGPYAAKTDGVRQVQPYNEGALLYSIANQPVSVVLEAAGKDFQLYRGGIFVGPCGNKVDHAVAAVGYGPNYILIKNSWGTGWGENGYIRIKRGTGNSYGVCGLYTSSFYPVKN
Cytochrome P450 2C9 (Homo sapiens), sequence (P11712 whole entry, looked up): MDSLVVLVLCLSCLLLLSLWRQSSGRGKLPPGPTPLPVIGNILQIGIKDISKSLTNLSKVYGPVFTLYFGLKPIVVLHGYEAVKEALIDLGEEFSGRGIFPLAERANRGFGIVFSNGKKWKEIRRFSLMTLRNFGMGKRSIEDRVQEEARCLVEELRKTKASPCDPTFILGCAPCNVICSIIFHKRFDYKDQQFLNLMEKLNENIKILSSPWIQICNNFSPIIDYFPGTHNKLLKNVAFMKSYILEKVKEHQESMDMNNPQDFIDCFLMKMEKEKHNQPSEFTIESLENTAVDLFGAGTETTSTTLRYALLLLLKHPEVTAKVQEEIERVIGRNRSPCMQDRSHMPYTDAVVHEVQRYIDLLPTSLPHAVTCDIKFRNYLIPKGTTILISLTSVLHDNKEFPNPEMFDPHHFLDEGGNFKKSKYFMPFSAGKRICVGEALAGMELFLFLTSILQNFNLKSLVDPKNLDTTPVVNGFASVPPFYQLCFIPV
Rap guanine nucleotide exchange factor 3 (Homo sapiens), sequence (O95398 whole entry, looked up): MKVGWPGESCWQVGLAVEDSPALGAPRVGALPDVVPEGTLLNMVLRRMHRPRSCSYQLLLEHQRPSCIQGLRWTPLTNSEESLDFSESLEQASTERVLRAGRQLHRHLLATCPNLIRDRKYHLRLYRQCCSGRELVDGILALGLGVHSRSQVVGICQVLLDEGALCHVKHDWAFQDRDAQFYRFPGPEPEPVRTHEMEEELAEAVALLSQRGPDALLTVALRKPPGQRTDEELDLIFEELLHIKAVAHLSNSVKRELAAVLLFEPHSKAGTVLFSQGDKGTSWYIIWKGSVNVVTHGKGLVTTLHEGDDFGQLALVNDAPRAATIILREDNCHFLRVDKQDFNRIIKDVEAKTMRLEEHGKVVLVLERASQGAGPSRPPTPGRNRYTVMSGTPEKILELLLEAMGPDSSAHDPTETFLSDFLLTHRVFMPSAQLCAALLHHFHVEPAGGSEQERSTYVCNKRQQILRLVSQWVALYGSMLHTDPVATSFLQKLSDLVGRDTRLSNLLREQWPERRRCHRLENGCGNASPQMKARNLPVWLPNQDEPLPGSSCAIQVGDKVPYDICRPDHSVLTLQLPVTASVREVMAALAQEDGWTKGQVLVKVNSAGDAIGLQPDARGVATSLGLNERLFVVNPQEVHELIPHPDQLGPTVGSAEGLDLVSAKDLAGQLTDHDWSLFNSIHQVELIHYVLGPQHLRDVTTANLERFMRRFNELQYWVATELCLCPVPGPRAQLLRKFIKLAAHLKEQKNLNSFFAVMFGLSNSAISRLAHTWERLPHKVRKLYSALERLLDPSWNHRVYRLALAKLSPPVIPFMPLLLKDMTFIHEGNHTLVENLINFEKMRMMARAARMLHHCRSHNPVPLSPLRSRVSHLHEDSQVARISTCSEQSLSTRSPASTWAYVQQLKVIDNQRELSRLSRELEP
Catechol O-methyltransferase (Homo sapiens), sequence (P21964 whole entry, looked up): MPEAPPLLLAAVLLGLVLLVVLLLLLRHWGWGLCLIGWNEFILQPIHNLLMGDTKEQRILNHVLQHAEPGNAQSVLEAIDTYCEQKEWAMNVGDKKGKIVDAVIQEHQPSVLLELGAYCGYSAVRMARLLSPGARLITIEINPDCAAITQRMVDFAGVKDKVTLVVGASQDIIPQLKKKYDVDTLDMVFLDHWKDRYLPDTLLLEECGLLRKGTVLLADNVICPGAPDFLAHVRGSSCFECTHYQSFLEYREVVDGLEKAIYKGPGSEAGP

As for `COc1cc(Cc2cnc(N)nc2N)cc(OC)c1OC`, the Potency entry in experiment [1], in experiment [2], in experiment [3], in experiment [5], in [6] and in experiment [7] was “inactive” in each case. For the same compound, the outcome in experiment [4], in experiment [8], in [9] and in [10] was “inactive” each time.

Regarding `CN/C(=C\[N+](=O)[O-])NCCSCc1ccc(CN(C)C)o1`, the Potency entry in [1], in experiment [3], in [11] and in [12] was “inactive” in each case. Besides, the Potency in experiment [2] was 15.5 µM (active).

Consider `Fc1ccc(C(c2ccc(F)cc2)N2CCN(C/C=C/c3ccccc3)CC2)cc1`, for which the figures for the Potency in experiment [1] and in experiment [3] were 12.6 µM (active) and 7.76 µM (active), respectively. The Potency entry in the experiment with Papain (Carica papaya) was “inactive”.

In the case of `CCC(=O)c1ccc2c(c1)N(CCCN(C)C)c1ccccc1S2`, the Potency in experiment [2] is 0.49 µM (active). Also, the Potency entry (in experiment [3]; with Papain (Carica papaya)) was “inactive” each time. Further, the activity in experiment [13] is 6.41%; in experiment [15] it was -51.8%; in [16], -2.93%. The activity change, negative = inhibition in experiment [14] worked out at 4.3%.

In the case of `Cc1ccc(/C(=C\CN2CCCC2)c2ccccn2)cc1`, the Potency entry (in experiment [1]; in [3]; with Papain (Carica papaya); in experiment [11]) was “inactive” throughout.

As to `CCNC(=O)N1CCN(CCCC(c2ccc(F)cc2)c2ccc(F)cc2)CC1`, the Potency result (in experiment [3]; with Papain (Carica papaya)) was “inactive” throughout.

On to `CNCCCN1c2ccccc2CCc2ccccc21`, for which the Potency entry (in [3]; with Papain (Carica papaya)) was “inactive” in each case. For the same compound, in experiment [10], the outcome is “inactive”.

Regarding `C[n+]1cc2c3c(ccc2c2ccc4cc5c(cc4c21)OCO5)OCO3`, the Potency result (in [17]; with Papain (Carica papaya)) was “inactive” throughout. Besides, the Potency is 6.74 µM (active) in [2], 580 nM (active) in [11] and 0.411 µM (active) in experiment [12].

Take `CCN(CC)CCCN(c1ccccc1)C1Cc2ccccc2C1`: the Potency in [2] is 0.0389 µM (active). For the same compound, the Potency result (in [3]; with Papain (Carica papaya)) was “inactive” throughout.

`COCC(=O)O[C@]1(CCN(C)CCCc2nc3ccccc3[nH]2)CCc2cc(F)ccc2[C@@H]1C(C)C`: the Potency entry in experiment [17] and in experiment [3] was “inactive” throughout. Further, the Potency in experiment [2] was 0.049 µM (active); in experiment [11], 10600 nM (active); in [12] it was 9.44 µM (active).

Regarding `CN1C[C@H](C(=O)N[C@]2(C)O[C@@]3(O)[C@@H]4CCCN4C(=O)[C@H](Cc4ccccc4)N3C2=O)C[C@@H]2c3cccc4[nH]cc(c34)C[C@H]21`, the Potency result in the experiment with Papain (Carica papaya) is “inactive”.

For `CCCCCN(CCCCC)C(=O)C(CCC(=O)O)NC(=O)c1ccc(Cl)c(Cl)c1` (stereo unspecified), the Potency entry in experiment [17], in experiment [11] and in experiment [12] was “inactive” in each case. In experiment [3], the Potency was 1.38 µM (active).

For the compound `CN(C)CC/C=C1\c2ccccc2COc2ccccc21`, in experiment [2], the Potency is 1.95 µM (active). Moreover, the Potency result (in experiment [3]; with Papain (Carica papaya)) was “inactive” each time.

As to `CC(C)COCC(CN(Cc1ccccc1)c1ccccc1)N1CCCC1` (stereo unspecified), the Potency entry (in experiment [17]; with Papain (Carica papaya)) was “inactive” throughout. For the same compound, the Potency in experiment [2] was 0.0347 µM (active); in [11], 2.99 µM (active) and 16.6 µM (active); in [12], 4.22 µM (active) and 16.6 µM (active).

With `C(=C\c1ccccc1)/CN1CCN(C(c2ccccc2)c2ccccc2)CC1`, the Potency entry (with Papain (Carica papaya); in experiment [11]; in experiment [12]) was “inactive” each time.

For the compound `COCCOC(=O)C1=C(C)NC(C)=C(C(=O)OC(C)C)C1c1cccc([N+](=O)[O-])c1` (stereo unspecified), the Potency entry (in experiment [17]; with Papain (Carica papaya); in [11]; in experiment [12]; in experiment [5]) was “inactive” each time. In [7], the Potency is 49.4 µM (active).

`COC(=O)C1=C(C)NC(C)=C(C(=O)OCCN(C)Cc2ccccc2)C1c1cccc([N+](=O)[O-])c1` (stereo unspecified): the Potency result (with Papain (Carica papaya); in experiment [5]; in experiment [6]) was “inactive” throughout. The Potency in [12] is 23.7 µM (active).

For the compound `COCCCC/C(=N\OCCN)c1ccc(C(F)(F)F)cc1`, the Potency is 0.977 µM (active) in experiment [2] and 11 µM (active) in experiment [3]. Moreover, the Potency result with Papain (Carica papaya) was “inactive”.

With `CCOC(=O)C1=C(C)NC(C)=C(C(=O)OC)C1c1cccc(Cl)c1Cl` (stereo unspecified), the Potency entry in experiment [17], in [5] and in [6] was “inactive” in each case. In addition, the Potency in experiment [7] is 49.4 µM (active) and 47.8 µM (active). In addition, in [9], the outcome was “inactive”.
